# Bioassay records: PubChem, several laboratories
# Mtb bLac sens – beta-lactam sensitization of Mtb H37Rv | actives 0.27% (n = 330,000) | AID 434955 | inhibition, % at 25 µM | M. tuberculosis H37Rv growth with meropenem, percent inhibition; call rule not given here;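 note: growth measured after seven days incubation then overnight dye step; 0% = bacteria only wells and 100% = bacteria with antibiotic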
# VHR inh abs – blocks human VHR1 dual specificity phosphatase; inhibition, % at 13.3 µM; actives 0.52% (n = 290,000); recombinant VHR phosphatase, pNPP absorbance; P51452; in the data active = inhibition above about 50%
# Target sequence (P51452 whole entry, looked up): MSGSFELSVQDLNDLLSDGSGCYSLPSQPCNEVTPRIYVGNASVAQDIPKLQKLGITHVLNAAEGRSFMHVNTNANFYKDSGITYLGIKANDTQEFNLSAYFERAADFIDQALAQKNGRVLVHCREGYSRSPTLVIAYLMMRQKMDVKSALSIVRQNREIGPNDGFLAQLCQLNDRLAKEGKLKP
# FBA Mtb inh – Mtb fructose-bisphosphate aldolase inhibition. P9WQA3. purified M. tuberculosis FBA, fluorescence read-out. inhibition, % at 1 µM. actives 2.3% (n = 360,000). AID 588726; in the data active = inhibition above about 27%;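 note: 0% = vehicle and 100% = reference inhibitor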
# Target sequence (P9WQA3 whole entry, looked up): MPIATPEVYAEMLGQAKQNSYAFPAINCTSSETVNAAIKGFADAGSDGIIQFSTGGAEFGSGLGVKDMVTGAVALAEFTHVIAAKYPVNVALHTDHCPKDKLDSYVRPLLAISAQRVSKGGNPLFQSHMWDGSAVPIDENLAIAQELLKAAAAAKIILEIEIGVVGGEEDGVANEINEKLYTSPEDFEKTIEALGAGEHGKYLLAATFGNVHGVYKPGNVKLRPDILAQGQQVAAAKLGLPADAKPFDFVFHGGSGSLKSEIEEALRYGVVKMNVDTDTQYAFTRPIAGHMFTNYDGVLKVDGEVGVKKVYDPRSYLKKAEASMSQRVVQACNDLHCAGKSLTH
# GDH-TPI counter – counter-screen for M. tuberculosis FBA inhibitors: GDH-TPI coupled enzymes; GDH-TPI coupled enzyme counterscreen, NADH absorbance; inhibition, % at 4.8 µM; actives 1.2% (n = 360,000); in the data active = inhibition above about 30%;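 note: 0% = DMSO wells and 100% = wells lacking the enzyme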
# Mtb hypoxia rep – inhibitors of hypoxia-regulated fluorescent reporter in Mycobacterium tuberculosis | M. tuberculosis hypoxia-regulated fluorescent reporter, fluorescence | fluorescence inhibition, % (no concentration beside the values) | actives 0.1% (n = 300,000); in the data active = fluorescence inhibition mostly above about 23%, no sharp cut-off; inactive = mostly below about 17%
# * marks the source's active call; other numbers are inactive results; u = inconclusive; x = no result shown; + = active, no number. An excerpt weighted towards active compounds, which were near 3.6% of everything screened.
SMILES,Mtb bLac sens,VHR inh abs,FBA Mtb inh,GDH-TPI counter,Mtb hypoxia rep
Cc1ccc2c(CC(=O)OCc3cc(=O)n4c(n3)sc3ccccc34)coc2c1,-1.4,11.3,4.3,3.1,x
CCn1c(=O)c2cc(C(=O)N(C)c3ccc(OC)cc3OC)sc2c2ccccc21,-2.1,7.7,4.9,49.4*,-0.6
CCOc1ccc(Nc2oc(-c3ccco3)nc2C#N)cc1,69.8,9.5,3.6,16.4,4.3
COC(=O)CC=N/N=C1/NC(=O)/C(=C/C(=O)O)S1,x,x,x,x,10.7
Cc1ccc(-c2cc(-c3ccccc3)nc(N)c2C#N)o1,-1.9,26.3,132.6*,-2.1,11.2
COc1ccc(CC(=O)NN=Cc2cc(Br)cs2)cc1OC,x,x,x,x,14.3
COc1ccccc1-c1cc(C(F)(F)F)nc(N2CCN(c3ccc(F)cc3)CC2)n1,5.8,5.1,1.0,-5.6,0.9
Nc1c(C(=O)c2ccccc2)oc2ccc([N+](=O)[O-])cc12,-2.0,0.8,3.3,33.5*,-3.8
N#CC(C#N)=C1CCCc2sccc21,x,x,10.1,32.6*,x
COc1ccc(C2CC(=O)C=C(c3cc(Cl)ccc3C)C2)cc1 (configuration not stated),x,x,x,x,7.1
O=C(CNC(=O)OCc1ccccc1)Oc1ccc2ccc(=O)oc2c1,5.0,-5.7,+,13.3,-4.5
N#CC1=C2N=C(N)c3ccccc3N2C2=C(C(=O)CCC2)C1c1ccc(F)cc1 (configuration not stated),24.5,20.5,-0.1,11.7,-7.3
CS(=O)(=O)N1CCN(C(=O)c2cc(-c3cccs3)nc3ccccc23)CC1,-3.8,-8.3,124.7*,31.3*,x
Cc1cc(OCC(=O)N(C)c2ccccc2)cc2c1C(=O)CC(C)(C)O2,0.2,22.4,7.7,1.5,4.5
CCN(CC)c1ccc(NC(=O)Cn2c(C(C)NC(=O)c3ccccc3)nc3ccccc32)cc1 (configuration not stated),-2.2,55.4*,2.5,5.4,x
N#CCC(=O)Nc1ccccc1C(=O)O,2.4,-13.2,2.4,6.2,x
COc1cc(CCC(=O)N2CCN(c3ccc([N+](=O)[O-])cc3)CC2)cc(OC)c1OC,5.1,56.9*,-3.5,-2.0,-5.4
Cc1cc2cc3c(cc2nc1SCC(=O)O)OCCO3,-9.1,22.2,4.4,33.3*,8.4
COc1ccc(-c2cc(C(=O)N3CC(C)CC(C)C3)c3ccccc3n2)cc1 (configuration not stated),-14.7,x,50.4*,13.4,2.2
Cc1c(-c2cccc(NC(=O)c3cccs3)c2)nc2ncccn12,4.3,20.8,+,11.1,2.6
Cc1ccc(OCC(=O)N2CCOCC2)cc1C,-13.0,-0.5,1.6,3.0,5.4
Cc1c(CC(=O)O)c(=O)oc2cc(OCc3nn[nH]n3)ccc12,-6.9,30.4,+,10.7,-0.9
N#C/C(=C/c1cccs1)c1nc2ccccc2[nH]1,4.2,-8.5,3.8,19.2,11.2
CCN(CC)S(=O)(=O)c1ccc(/C(O)=C(\C#N)c2nc3ccccc3n2C)cc1,3.5,-2.5,1.6,39.2*,x
COc1cc(-c2cc(C(=O)Nc3ccncc3)c3ccccc3n2)cc(OC)c1OC,14.9,x,-3.5,4.9,21.7*
SMILES,Mtb bLac sens,VHR inh abs,FBA Mtb inh,GDH-TPI counter,Mtb hypoxia rep
NC(=S)N/N=C/c1ccc(-c2ccc(SC(F)F)cc2)o1,94.0,17.6,8.6,44.8*,x
CN(C)c1ccc(/C=N/NC(=O)CNC(=O)c2ccncc2)cc1,1.2,14.2,4.7,32.8*,x
CC(C)(O)c1ccccc1CC[C@@H](SCC1(CC(=O)O)CC1)c1cccc(/C=C/c2ccc3ccc(Cl)cc3n2)c1,1.9,x,5.9,31.4*,x
CC(=O)c1ccc(-c2ccc(C(=O)NC3CC(C)(C)NC(C)(C)C3)o2)cc1,-14.4,x,179.5*,43.9*,-1.5
O=[N+]([O-])c1ccc(-c2ccc(C=NNc3nc(N4CCCC4)nc(N4CCCC4)n3)o2)cc1,x,x,x,x,-12.4
O=C(CSc1ccc2nnc(CCNC(=O)c3ccccc3)n2n1)NCc1ccccc1,-3.5,45.2,8.8,4.1,-4.4
COc1ccc(S(=O)(=O)NCCc2ccccn2)cc1,1.6,x,-1.4,-8.5,2.1
CC1OC23CCCCC2C(C#N)(C(=N)O3)C1(C#N)C#N (configuration not stated),-1.8,17.7,21.8,2.8,2.2
CN(C)S(=O)(=O)c1ccc(-c2csc(NN=Cc3ccc(O)cc3)n2)cc1,x,x,x,x,2.8
Cc1ccc2nc3nc(NCC4CCCO4)c(C(=O)NC4CCCC4)cc3c(=O)n2c1 (configuration not stated),0.8,-28.5,150.8*,5.2,0.3
COc1ccc(C2CC(=O)C=C(c3cc4ccccc4s3)C2)cc1OC (configuration not stated),x,x,x,x,6.1
N=c1ccn2c(n1)OC1C(CO)C(O)OC12 (configuration not stated),x,x,x,x,0.2
O=C1CCCC/C1=C\Nc1ccc(S(=O)(=O)Nc2cnc3ccccc3n2)cc1,12.5,32.8,3.6,37.5*,4.2
O=C(NN=Cc1ccc([N+](=O)[O-])o1)C(O)c1ccccc1 (configuration not stated),x,x,x,x,24.4*
Cc1nnc(NN=Cc2ccc([N+](=O)[O-])cc2)n1N,x,x,x,x,3.5
COc1ccc(CCNC(=O)c2c(N)n(CCN3CCOCC3)c3nc4ccccc4nc23)cc1OC,24.4,21.3,12.1,3.4,2.7
Cc1ccc(S(=O)(=O)NN=Cc2ccc(O)c(O)c2)cc1[N+](=O)[O-],x,x,x,x,9.9
CCOC(=O)[C@]12Cc3cc(C)ccc3C1N(Cc1ccccc1)C(=O)c1ccccc12 (some centres not stated),x,x,x,x,7.9
CC(=NOC(=O)c1ccc(C)cc1)c1c(C)nc2cc(C)ccn12,x,x,x,x,10.6
O=C(/C=C/NNC(=O)c1ccccc1)c1ccccc1,77.2,51.6*,-1.9,10.4,12.9
O=C1C=C(c2ccc3c(c2)oc2ccccc23)CC(c2ccc(Cl)cc2)C1 (configuration not stated),x,x,x,x,2.3
C/C(=N\NC(=O)c1c[nH]c2ccccc12)c1ccc(C)o1,8.6,8.3,-1.8,32.7*,x
CCN1CCN(c2cc(=O)n3ccccc3n2)CC1,3.4,35.8,7.5,12.6,5.2
CCN(CC)c1ccc(Nc2nc(-c3cccnc3)cs2)cc1,8.6,56.9*,1.0,0.9,14.2
COc1ccc(-c2cc(-c3ccco3)[nH]c(=O)c2C#N)cc1,-3.6,6.2,123.0*,22.1,6.1
SMILES,Mtb bLac sens,VHR inh abs,FBA Mtb inh,GDH-TPI counter,Mtb hypoxia rep
COCCn1c(-c2cccs2)nc2nc3ccccc3nc21,-5.9,8.7,+,19.2,-0.3
CC(=NNC(=O)C(C)n1nc(C)c([N+](=O)[O-])c1C)c1ccccc1O (configuration not stated),x,x,x,x,4.0
O=C(Nc1nc2ccc(S(=O)(=O)N3CCCC3)cc2s1)c1ccco1,0.7,-4.8,19.9,39.0*,-6.3
Cc1ccc(C=C2CCC(C3CCCC3)C2=O)cc1 (configuration not stated),x,x,x,x,1.2
COc1ccc(C(=O)/C=C/N(C)C)cc1,3.1,18.0,-1.1,44.5*,7.5
CCN(CC)c1ccc(C=NNC(=O)CNC(=O)c2ccc3c(c2)OCCO3)cc1,x,x,x,x,7.8
